GALR2 ag: activates the human galanin receptor 2; O43603; GALR2-expressing cells, agonist activation read-out; activation, % (test concentration not listed); 140,000 compounds, 0.48% hits; in the data active means activation above about 5%, passing the limit was not always enough;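 further: 0% = vehicle buffer wells and 100% = reference agonist at full effect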
Target sequence (O43603 whole entry, looked up): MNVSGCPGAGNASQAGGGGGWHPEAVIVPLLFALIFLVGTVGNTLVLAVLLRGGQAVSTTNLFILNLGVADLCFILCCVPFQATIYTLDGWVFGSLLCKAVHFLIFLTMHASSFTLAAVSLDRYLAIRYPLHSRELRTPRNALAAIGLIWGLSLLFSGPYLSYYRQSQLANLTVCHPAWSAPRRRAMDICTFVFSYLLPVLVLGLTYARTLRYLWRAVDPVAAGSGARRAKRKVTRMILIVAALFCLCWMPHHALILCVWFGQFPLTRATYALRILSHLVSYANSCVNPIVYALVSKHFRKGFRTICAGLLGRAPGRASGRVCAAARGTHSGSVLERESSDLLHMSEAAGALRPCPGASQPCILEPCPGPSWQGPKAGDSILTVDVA
S1P2 ag: agonists of human S1P2 receptor. O95136. S1P2-expressing cell line, agonist reporter read-out. activation, % at 4.5 µM. 97,000 compounds, 0.46% hits; in the data active means activation above about 16%;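 further: 0% = vehicle low control and 100% = maximal reference agonist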
PostGolgi yeast: growth inhibition of a yeast mutant, post-Golgi transport screen; post-Golgi transport phenotypic cell assay; inhibition, % at 10 µM; 98,000 compounds, 0.9% hits; AID 739;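 further: yeast cells grown in 1536-well plates; yeast grown about 18 h at 30C before absorbance read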
S1P2 blocker: S1P2 (human) receptor antagonism; O95136; cell-based S1P2 antagonist assay, inhibition at 5 uM; inhibition, % at 5 µM; 97,000 compounds, 0.21% hits; AID 736; in the data active means inhibition above about 45%;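 further: CRE beta-lactamase reporter cells expressing human S1P2 stimulated with S1P; 0% = agonist at EC80 alone and 100% = agonist plus reference antagonist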
GALR2 antag: GALR2 (human) receptor antagonism. O43603. GALR2-expressing cells, antagonist mode. inhibition, % at 4 µM. 140,000 compounds, 0.39% hits. AID 828; in the data active means inhibition above about 27%;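 further: cells stimulated with galanin 1-16 at roughly its EC80; 0% = agonist challenge control and 100% = basal control without agonist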
PostGolgi ctrl: yeast control strain growth, post-Golgi counter-screen. efflux-deficient yeast background strain, growth absorbance A615, 16 h. inhibition, % at 10 µM. 98,000 compounds, 5% hits
Active calls of the source: *; . = no result shown. The entries come from a sample that favours hits as a whole. Unless noted, no stated cut-off is given here; in the data, active means inhibition above about 30%; inactive means the rest.

SMILES | GALR2 ag | S1P2 ag | PostGolgi yeast | S1P2 blocker | GALR2 antag | PostGolgi ctrl
CCCCN1C(=O)Nc2ccccc2S1(=O)=O | 0 | . | . | . | -7 | .
Cc1ccc(Cl)cc1NC(=O)c1cnn2c1NC(c1ccco1)CC2C(F)(F)F (configuration not stated) | 0 | -7 | 41* | 2 | -9 | 58*
C/C(=N\S(=O)(=O)c1ccc(C)cc1)N1CCN(S(=O)(=O)c2ccccc2)C1 | -4 | -6 | 2 | 5 | 11 | 31*
NC(N)=N/N=C/c1ccc(OCc2ccc(Cl)cc2)cc1 | -1 | -5 | -9 | 17 | 14 | 63*
Clc1ccc(Cn2cc(/C=N/n3cnnc3)c3ccccc32)c(Cl)c1 | -1 | -4 | -1 | -7 | 3 | 32*
CC1(C)CC(=O)C2=C(C1)N(c1ccccc1)C(=O)CC2c1ccsc1 (configuration not stated) | 0 | 0 | -3 | -9 | -8 | 9
COP(=O)(OC)C(Nc1ccc(C)cc1)c1ccc([N+](=O)[O-])cc1 (configuration not stated) | -1 | . | . | . | -3 | .
O=C(N/N=C1/CC2C=CCC12)c1ccco1 (configuration not stated) | -1 | . | . | . | -1 | .
CCOc1ccccc1C1CC(c2ccc(Br)cc2)Nc2nc(N)nn21 (configuration not stated) | -1 | -4 | -2 | 7 | 0 | 1
CN(C)c1cccc2c(S(=O)(=O)Nc3ccccn3)cccc12 | -1 | -2 | -24 | 12 | -2 | 36*
N#Cc1ccsc1NC(=O)COC(=O)c1cc2ccccc2cc1O | -1 | . | . | . | 15 | .
CCOC(=O)c1ccc(NC(=O)Nc2ccc(F)cc2)cc1 | 0 | 22* | -2 | 19 | -6 | 6
C/C(=N\NC(=S)Nc1c(C)cccc1C)c1ccc(OC(F)F)cc1 | -1 | . | . | . | 10 | .
Cc1ccc(S(=O)(=O)N(Cc2ccc(Cl)cc2)c2ccccc2C(=O)NCc2ccco2)cc1 | -1 | . | . | . | -5 | .
CC(=O)N(C)c1ccc(OCC(O)Cn2c3ccc(Cl)cc3c3cc(Cl)ccc32)cc1 (configuration not stated) | -2 | -7 | 73* | 20 | -11 | 57*
Cc1ccc2[nH]c3c(c2c1)CN(C(=O)CN1c2ccc(F)cc2CCC1C)CC3 (configuration not stated) | -1 | -7 | 7 | 11 | 2 | 32*
C/C(=N\OC(=O)NC(C)C)c1sc(-c2ccc(Cl)cc2)nc1C | 0 | -2 | -2 | -8 | -12 | 36*
OCCN1CCN(c2nc(-c3ccccc3)c3cc(Cl)ccc3n2)CC1 | 19* | 18* | 11 | -5 | 9 | 9
CC1Nc2ccccc2C(=O)N1NS(=O)(=O)c1ccccc1 (configuration not stated) | -1 | . | . | . | 7 | .
COc1ccc(-n2c(C)c3c(OC)cccc(=O)c3c2C)cc1 | -1 | -7 | -3 | 3 | -6 | 34*
CCc1cc2c(=O)c(-c3nc4ccccc4n3C)c(C)oc2c(CN(CC)CC)c1O | -2 | -6 | 4 | -16 | -2 | 35*
N#Cc1nc(COc2ccccc2Cl)oc1NCc1ccc(F)cc1 | 3 | 0 | 16 | -2 | 3 | 12
O=C(CCC(=O)c1ccc(F)cc1)Nc1cccc(S(=O)(=O)Nc2cccc(Cl)c2)c1 | -1 | . | . | . | 2 | .
Cc1nn(C)c(C)c1CN(C)C(=O)CCCC(=O)O | -2 | -4 | . | -21 | -10 | .
O=C(OCC1COc2ccccc2O1)c1c(F)cccc1F (configuration not stated) | -3 | -3 | -5 | -2 | -13 | -2
SMILES | GALR2 ag | S1P2 ag | PostGolgi yeast | S1P2 blocker | GALR2 antag | PostGolgi ctrl
Cc1cccc(Cn2c(=O)c3c(nc4n3CCCN4Cc3ccccc3)n(C)c2=O)c1 | -1 | -9 | -6 | 22 | 4 | 42*
COc1ccc(/C=N/NC(=O)c2ccoc2C)cc1COc1c(C)cccc1C | -1 | -5 | 3 | 8 | 9 | 54*
COCC(=O)N1CCCc2ccccc21 | 1 | -3 | 2 | -5 | 3 | 11
CC(C)N=c1scc(-c2ccco2)n1/N=C/c1ccc(O)c(O)c1 | 1 | -2 | 3 | 12 | 14 | 55*
Cc1ccc2[nH]c(O)c(N=NC(=O)C3CC3c3ccccc3)c2c1Br (configuration not stated) | 2 | . | . | . | -6 | .
O=C(CC1CCCCC1)Nc1ccccc1-c1ccccc1 | 1 | . | . | . | -7 | .
O=C(NCc1ccco1)c1ccc(S(=O)(=O)N2CCOCC2)cc1 | -2 | -2 | 4 | -14 | 7 | 9
CCOc1ccc(NS(=O)(=O)c2cnc(Cl)c(Cl)c2)cc1 | 0 | . | . | . | -12 | .
c1csc(Cn2c(-c3cccs3)nc3ccccc32)c1 | 0 | 2 | -5 | -11 | 0 | 27
Cc1ccc(OCC(O)Cn2c3ccccc3c3ccccc32)cc1 (configuration not stated) | -3 | -2 | -1 | -9 | -1 | 41*
O=[N+]([O-])c1ccc(OCC(O)CN2CCN(c3ccccc3F)CC2)cc1 (configuration not stated) | 1 | . | . | . | -12 | .
O=C(COc1ccccc1Br)NCCc1nc2ccccc2[nH]1 | 0 | . | . | . | 15 | .
COC(=O)C1CCN(C(=O)COC(=O)CC(NC(C)=O)c2ccccc2)CC1 (configuration not stated) | -1 | -1 | -2 | -4 | 1 | 1
O=C1/C(=C/c2ccco2)CCc2ccccc21 | 0 | . | . | . | -4 | .
COC(=O)c1sccc1NC(=S)N1CCN(c2cccc(C)c2C)CC1 | -2 | . | . | . | 6 | .
Cc1ccc(Nc2nnc(SCC(=O)Nc3cccnc3Cl)s2)cc1C | 0 | . | . | . | 2 | .
Cc1cccc(C)c1NC(=O)c1sccc1SCc1cccc(C(F)(F)F)c1 | 2 | -9 | -6 | -8 | -12 | 51*
COC(=O)c1ccc(Cl)c(NC(=O)CSc2ncn[nH]2)c1 | -1 | -3 | -3 | -5 | 1 | 31*
O=C(c1cc(NC(=O)C23CC4CC(CC(C4)C2)C3)cc(NC(=O)C23CC4CC(CC(C4)C2)C3)c1)N1CCCCC1 | -2 | -11 | . | 74* | 13 | .
CCCOc1ccc(C2/C(=C(\O)c3c(C)[nH]c(C(=O)OC)c3C)C(=O)C(=O)N2CCN(C)C)cc1 (configuration not stated) | -2 | -7 | 1 | 9 | -3 | 32*
CCC(CC)NC(=O)COC(=O)c1ccc(NS(=O)(=O)c2ccc3c(c2)OCCO3)cc1 | -1 | 1 | 2 | -9 | 5 | 0
CC(C)c1cccc(C(C)C)c1NC(=O)Cn1c(=O)cnc2ccccc21 | -2 | . | . | . | 9 | .
Cc1cc(C)n(-c2nc(-n3nc(C)cc3C)c3c4c(sc3n2)COC(C)(C)C4)n1 | -1 | -3 | 0 | -1 | -7 | 14
COC(=O)c1cn(CC(=O)NC2CCCCCC2)c2ccccc12 | -2 | -12 | . | -7 | 0 | .
COc1ccc(C(=O)/C=C2/c3ccccc3CC(C)(C)N2C)cc1OC | 0 | . | . | . | 1 | .
